# Screening results: PubChem, National Center for Advancing Translational Sciences (NCATS)
# Compounds with a hit are over-represented: about 2.4% of the library has one in this group of screens.
# HTT-AS act – HTT-AS promoter activation. HEK293 HTT-AS promoter firefly luciferase reporter, 24 h; response scale: percent change from vehicle, -100% = no light. Potency, µM (series often up to 57.5 µM), for the others: top-dose activity change, positive = activation, most hits filed as activators. 48,000 compounds, 0.24% hits. AID 1508624; also: nearly all actives have a fitted effect of over 55% in size
#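 Firefly luciferase signal from promoter-reporter HEK293 cells was scaled between vehicle (0%) and zero RLU (-100%). Compounds were tested at final concentrations of up to 57.5 uM over 24 h at 37 degrees C. PTC124 at 50 uM final served as control inhibitor.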
# NTMT1 inhibitor – NTMT1 methyltransferase inhibition. NTMT1 MTase-Glo SAH luminescence, purified enzyme. 59,000 compounds, 2.5% hits. Potency, µM (highest dose often 114 µM), for the others: at the top dose activity change, negative = inhibition, usual class: inhibitors;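 also: plate controls were DMSO vehicle for no effect and no enzyme for full effect; nearly all actives have a fitted effect of over 65% in size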
# Target sequence (Q9BV86 whole entry, looked up): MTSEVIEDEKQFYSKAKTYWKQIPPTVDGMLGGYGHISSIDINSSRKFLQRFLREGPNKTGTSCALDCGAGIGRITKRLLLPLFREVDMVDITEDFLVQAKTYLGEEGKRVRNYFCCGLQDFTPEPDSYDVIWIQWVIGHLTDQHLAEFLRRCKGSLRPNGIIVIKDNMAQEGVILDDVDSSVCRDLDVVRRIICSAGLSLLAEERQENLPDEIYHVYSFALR
# HTT prom inh – inhibits huntingtin promoter activity; HEK293 HTT promoter firefly luciferase reporter, 24 h; Potency, µM (doses to about 57.5 µM), without a hit: at the highest dose activity change, negative = inhibition, hits mostly inhibitors; 48,000 compounds, 0.93% hits; also: nearly all actives have a fitted effect of over 50% in size
#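 Firefly luciferase signal from promoter-reporter HEK293 cells was scaled between vehicle (0%) and zero RLU (-100%). Compounds were tested at final concentrations of up to 57.5 uM over 24 h at 37 degrees C. PTC124 at 50 uM final served as control inhibitor.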
# * marks the source's active call; other numbers are inactive results; ? = inconclusive; . = no result shown; ! = not active in a repeat; [ ] = another dose, or the depositor's remark. Calls follow the shape of the dose curve; as a rule, active = well fitted curve in the direction sought with a large enough effect; inconclusive = small, poorly fitted or top-dose-only effect, or another doubt; inactive = no such curve, though single readings can be large; an effect the other way counts as inactive or inconclusive. Potency is read from the fitted curve at half-maximal effect.
SMILES,HTT-AS act,NTMT1 inhibitor,HTT prom inh
Cc1ccc(S(=O)(=O)Nc2cnccc2C(=O)Nc2ccccc2)cc1,.,7%,.
Cc1ccc(C(=O)Nc2ccc(Br)cc2)cc1S(=O)(=O)N1CCOCC1,-22%,4%,20µM*
Nc1ncnc2c1ncn2[C@@H]1O[C@@H](CO)[C@H](O)[C@H]1O,?,-27%[57.5 µM],24%[25.2 µM]
COC(=O)c1ccc(NC(=O)n2ncc3c(C)cccc32)cc1,?,-6%,9%
CC1(CO)CCCC2(C)C3COC(=O)C3=CC(O)C12 (stereo not given),.,12%[57.5 µM],.
CN1CCN(Cc2ccc(-c3cnc4[nH]cc(-c5ccc6[nH]ccc6c5)c4c3)cc2)CC1,.,20µM*,.
CCN(CC)C(=O)Cc1csc(NS(=O)(=O)c2cccc(Cl)c2C)n1,.,3%,.
Cc1ccc(S(=O)(=O)N2CCC(c3ccncc3)CC2)c(C)c1,-84%,?,16µM*
COC(=O)c1ccc(=O)c2nc3/c(=C/O)c(O)cc(=O)c3[nH]c12,.,35µM*,.
CCOc1ccc(-n2nc3ccc(NC(=O)c4ccc(-c5cccc(Cl)c5)o4)cc3n2)cc1,-67%,79µM*,?
Cc1ccc(C)c(SC2=NS(=O)(=O)c3cc(C(=O)NCc4ccccc4)ccc32)c1,.,2%,.
Cc1cc(NC(=O)CN(C)S(=O)(=O)c2ccc3c(c2)CCCC(=O)N3)ccc1Br,-50%,17%,25µM*
O=c1oc2cc(O)ccc2s1,-5%,-13%,-1%
Cc1ccc([N+](=O)[O-])cc1S(=O)(=O)N(C)/N=C/c1cnc2ccc(Br)cn12,.,-5%,.
Cc1cc(-n2c(=O)ccc3cnc4[nH]ccc4c32)ccc1F,.,-6%,.
Oc1ccc(-c2ccccc2F)c2cccnc12,.,5%,.
CCCOc1ccc(/C=C/C(=O)Nc2sc(C)c(C)c2C(=O)OCC)cc1OC,-13%,79µM*,-10%
CC[C@H]1CN(c2nc(N)c(C(N)=O)nc2Cl)CCN1C1CCN(Cc2ccc(Cl)cc2)CC1,.,-5%[57.5 µM],.
CCS(=O)(=O)c1ccccc1C(=O)N1CCN(c2nc3ccccc3s2)CC1,-44%,20%,14µM*
OCc1ccccc1O,-1%,37%[57.5 µM],2%
CCNc1cc(NC2CCC(O)CC2)nc(Nc2ccc3c(ccn3Cc3ccccc3)c2)n1 (stereo not given),-21%,?,-20%
CCN(Cc1ccccc1)C(=O)c1cc2c(=O)[nH]c3ccc(C)cc3c2s1,-22%,89µM*,-2%
Nc1nccc(-c2c(-c3ccc(F)cc3)ncn2C2CCN(Cc3ccon3)CC2)n1,.,3%,.
COC(=O)C1=C(c2ccccc2)c2ccccc2S(=O)(=O)N1CC(=O)Nc1cccc(C(C)=O)c1,-36%,79µM*,-36%
COCCCc1sc(-c2ccccc2)nc1C(=O)Nc1ccccc1-c1nc2cc(CN3CCCC3)cnc2s1,.,1%[29.8 µM],.
SMILES,HTT-AS act,NTMT1 inhibitor,HTT prom inh
O=C(Nc1ccc(F)c(C(F)(F)F)c1)Nc1nnc(-c2ccncc2)o1,.,14%,.
O=c1c(O)c(-c2ccc(O)cc2O)oc2cc(O)cc(O)c12,-7%,45µM*!,1%
FC(F)(F)c1cccc(-n2cc(-c3ccccc3)c3c(N4CCCCC4)ncnc32)c1,1%,10%,-9%
COc1ccc(C(=O)Nc2ccc3oc(-c4ccc5ccccc5c4)nc3c2)cc1Br,-21%,-3%,-4%
CN(C)c1ccc2nc3ccc(=[N+](C)C)cc-3sc2c1,-14%,32µM*,-23%
Fc1cc(Nc2nc(-c3ccncc3)nc3ccccc23)ccc1N1CCNCC1,.,10µM*,.
Cc1oc2ncnc(N3CCCCC3)c2c1C(=O)Nc1cccc(F)c1,-19%,-24%,-11%
C[N+](C)(CCOc1ccccc1)Cc1cccs1,-7%,14µM*,5%
COc1ccc(/C=C\c2cc(OC)c(OC)c(OC)c2)cc1O,.,-17%,.
COC1CC(=O)C23C(=O)NC(CC(C)C)C2C(C)C(C)=CC3/C=C(\C)CCCC1O (stereo not given),.,1%[29.8 µM],.
O=C(Cc1ccc(Cl)c(Cl)c1)Nc1ccc([S+](=O)([O-])Nc2nnc(-c3ccccn3)s2)cc1,.,79µM*,.
O=c1c2ccccc2nc2sc(NS(=O)(=O)c3ccc4c(c3)CCC4)nn12,.,-21%,.
O=[N+]([O-])c1cccc(CSc2nc3ncc(Br)cc3[nH]2)c1,.,0%[57.5 µM],.
CCOc1ccc(C(=O)Oc2ccc(-c3nc4ccccc4[nH]3)cc2)cc1,.,12%,.
